Measurements reported in the supplement of paper PMC13380429.
Counter-ions that a name gives are not always drawn.

Columns and labels:
[1] = system: Vero E6 infected with SARS-CoV-2; experiment: morphology score (similarity to uninfected cells); higher = more like uninfected cells; details: 24 h
[2] = system: Vero E6 infected with SARS-CoV-2; experiment: SARS-CoV-2 infection rate relative to infected DMSO; higher = more infection, active = 60 or less; details: 24 h

`O=C1NC(O)CCN1[C@@H]1O[C@H](CO)[C@@H](O)[C@H]1O` (stereo partly drawn) [tetrahydrouridine] (10 µM) was tested, and the morphology score [1] was 0.167 and the SARS-CoV-2 infection rate [2] was 103% (inactive).
`Nc1cccc(CNC(=O)c2ccc(Oc3ccc(OCc4cccc(F)c4)cc3)nc2)c1` (10 µM) was tested, and the morphology score [1] was -0.419 and the SARS-CoV-2 infection rate [2] was 119% (inactive).
`C[n+]1cc2c3c(ccc2c2ccc4cc5c(cc4c21)OCO5)OCO3` [sanguinarium-chloride] (10 µM) was tested, and the morphology score [1] was -0.0249 and the SARS-CoV-2 infection rate [2] was 94.5% (inactive).
`O=c1[nH]c(=O)n([C@H]2C[C@H](O)[C@@H](CO)O2)cc1I` [idoxuridine] (10 µM) was tested, and the morphology score [1] was 0.0252 and the SARS-CoV-2 infection rate [2] was 108% (inactive).
For `O=C(N/N=C/c1ccc(O)c(O)c1)c1cc2ccccc2cc1O` [dynasore] (10 µM), the morphology score [1] was -0.107 and the SARS-CoV-2 infection rate [2] was 108% (inactive).
In the case of `CN(C)Cc1cccc(N=C(c2ccccc2)c2c(O)[nH]c3cc(C(=O)N(C)C)ccc23)c1` (10 µM), the morphology score [1] is reported as -0.271 and the SARS-CoV-2 infection rate [2] is reported as 112% (inactive).
For `O=C(c1cc2ccccc2o1)N1CCN(Cc2ccccc2)CC1` [befuraline] (10 µM), the morphology score [1] was -0.00895 and the SARS-CoV-2 infection rate [2] was 106% (inactive).
In the case of `CCCCCCCC/C=C/C(=O)O` [trans-2-undecenoic-acid] (10 µM), the morphology score [1] is reported as 0.204 and the SARS-CoV-2 infection rate [2] is reported as 112% (inactive).
For `Nc1nccs1` [aminothiazole] (10 µM), the morphology score [1] was 0.0165 and the SARS-CoV-2 infection rate [2] was 104% (inactive).
`CCc1c2c(nc3ccc(O)cc13)-c1cc3c(c(=O)n1C2)COC(=O)[C@]3(O)CC` (0.833333 µM) was tested, and the morphology score [1] was -0.131 and the SARS-CoV-2 infection rate [2] was 116% (inactive).
With `c1cnc(NCc2ccc(CNc3ncccn3)cc2)nc1` (10 µM) the morphology score [1] was 0.18 and the SARS-CoV-2 infection rate [2] was 112% (inactive).
`CC/C(=C(\c1ccc(O)cc1)c1ccc(OCCNC)cc1)c1ccccc1` [Endoxifen HCl] (10 µM) was tested, and the morphology score [1] was 0.817 and the SARS-CoV-2 infection rate [2] was 26% (active).
In the case of `Cc1cc(-c2ccc(/N=N/c3ccc4c(S(=O)(=O)O)cc(S(=O)(=O)O)c(N)c4c3O)c(C)c2)ccc1/N=N/c1ccc2c(S(=O)(=O)O)cc(S(=O)(=O)O)c(N)c2c1O` [evans-blue] (0.833333 µM), the morphology score [1] is reported as -0.0473 and the SARS-CoV-2 infection rate [2] is reported as 110% (inactive).
With `COc1ccc2nc(NC(=O)Nc3ccccc3)sc2c1` [frentizole] (10 µM) the morphology score [1] was -0.0784 and the SARS-CoV-2 infection rate [2] was 114% (inactive).
For `CC(C)(C(=O)O)c1ccc(C(=O)CCCN2CCC(OC(c3ccccc3)c3ccccc3)CC2)cc1` [carebastine] (10 µM), the morphology score [1] was 0.0702 and the SARS-CoV-2 infection rate [2] was 103% (inactive).
`Cc1cn([C@H]2C=C[C@@H](CO)O2)c(=O)[nH]c1=O` [stavudine] (10 µM) was tested, and the morphology score [1] was 0.031 and the SARS-CoV-2 infection rate [2] was 106% (inactive).
In the case of `CC(C)=CCC/C(C)=C/CC/C(C)=C/CSc1ccccc1C(=O)O` [salirasib] (10 µM), the morphology score [1] is reported as 0.161 and the SARS-CoV-2 infection rate [2] is reported as 89% (inactive).
In the case of `O=C1C(=Cc2cccnc2)C(=O)c2ccccc21` (10 µM), the morphology score [1] is reported as 0.19 and the SARS-CoV-2 infection rate [2] is reported as 99% (inactive).
For `CC(C)(N)c1nc(-c2ccc(OC(F)(F)F)cc2)c[nH]1` (10 µM), the morphology score [1] was 0.0118 and the SARS-CoV-2 infection rate [2] was 103% (inactive).
In the case of `Nc1nc(F)nc2c1ncn2[C@@H]1O[C@H](COP(=O)(O)O)[C@@H](O)[C@@H]1O` [fludarabine-phosphate] (10 µM), the morphology score [1] is reported as 0.103 and the SARS-CoV-2 infection rate [2] is reported as 82.5% (inactive).
`NC(=O)NO` [hydroxyurea] (10 µM) was tested, and the morphology score [1] was 0.223 and the SARS-CoV-2 infection rate [2] was 100% (inactive).
In the case of `CCCNC(C)(C)COC(=O)c1ccccc1` [meprylcaine] (10 µM), the morphology score [1] is reported as 0.0721 and the SARS-CoV-2 infection rate [2] is reported as 102% (inactive).
With `CCOC(=O)c1c(CSc2ccccc2)n(C)c2cc(Br)c(O)c(CN(C)C)c12` [arbidol] (10 µM) the morphology score [1] was 0.126 and the SARS-CoV-2 infection rate [2] was 87.5% (inactive).
With `Cc1cc(CC(C)CC(C)(C)C)n(O)c(=O)c1` (stereo not drawn) [piroctone-olamine] (10 µM) the morphology score [1] was 0.406 and the SARS-CoV-2 infection rate [2] was 88% (inactive).
For `O=C(O)c1ccccc1` [benzoic-acid] (10 µM), the morphology score [1] was 0.0363 and the SARS-CoV-2 infection rate [2] was 110% (inactive).
`CC(C)(Oc1ccc(Cl)cc1)C(=O)OCCOC(=O)c1cccnc1` [etofibrate] (10 µM) was tested, and the morphology score [1] was 0.105 and the SARS-CoV-2 infection rate [2] was 105% (inactive).
For `O=C(N[C@H](CO)[C@H](O)c1ccc([N+](=O)[O-])cc1)C(Cl)Cl` [chloramphenicol] (10 µM), the morphology score [1] was -0.278 and the SARS-CoV-2 infection rate [2] was 117% (inactive).
For `CC(C)Oc1ccc(-c2nn([C@@H](C)c3oc4ccc(F)cc4c(=O)c3-c3cccc(F)c3)c3ncnc(N)c23)cc1F` (10 µM), the morphology score [1] was 0.0291 and the SARS-CoV-2 infection rate [2] was 106% (inactive).
For `Cc1cc(C)c(N(Cc2ccccc2)S(=O)(=O)c2ccc(OCCNC(=O)c3cc4ccccc4o3)cc2)c(C(=O)NO)c1` (0.833333 µM), the morphology score [1] was -0.0297 and the SARS-CoV-2 infection rate [2] was 96% (inactive).
